Screening data: PubChem, National Center for Advancing Translational Sciences (NCATS)
KDM5B inhibitor = inhibitors of human KDM5B histone demethylase. KDM5B demethylase, FDH-coupled NADH fluorescence (FDH is formaldehyde dehydrogenase). Q9UGL1. hit rate 2.6% among 220,000. Potency, µM (top dose mostly 57.7 µM), hits mostly inhibitors; active means well fitted inhibition curve with a large enough effect; further: 0% is about no effect; nearly all actives have a fitted effect of over 70% in size
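Inhibition is measured as reduced NADH fluorescence generation from FDH coupling to formaldehyde release. Truncated KDM5BΔAP at 200 nM final acts on H3K4me3 peptide (12.5 µM in substrate mix) in pH 7.5 HEPES buffer with Tween-20, 30 min, room temperature.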
* hit, by the source's call; i = inactive. Many of the other results were omitted from the sample, so hits are more common in it than they were. Potency means the concentration at half of the fitted maximal effect.

SMILES	KDM5B inhibitor
CCOc1ccc(C(=O)N2CCCC3(C2)Nc2cccnc2NC3=NC2CCCC2)cc1 (configuration not stated)	32µM*
CC1=C[C@@H](CNC(=O)c2ccccn2)[C@H](C(C)C)C[C@H]1Cc1nnc(-c2ccncc2)o1	i
O=C(O)CSCC(=O)N[C@H]1C[C@H]2C(=O)Nc3ccc(-c4cccs4)cc3C(=O)N2C1	28µM*
CN(C)CCCC(=O)N1CCC2(CC1)CN(C(=O)Cc1ccc(O)cc1)CCO2	i
COc1ccc(CCC(=O)Oc2ccc3c(c2)OCO3)cc1	i
Cc1cccc(Cn2c(SCC(=O)c3ccccc3)nc3c2c(=O)[nH]c(=O)n3C)c1	i
NC(=O)C1CN(CC(=O)Nc2ccccc2Sc2ccccc2)c2ccccc2O1 (configuration not stated)	i
COc1cc(NC(=O)c2cc3n(n2)CC(c2ccc4c(c2)OCO4)OC3)c(OC)cc1Cl (configuration not stated)	i
Cc1cc(Br)ccc1NC(=O)CC1CC2CCC1C2 (configuration not stated)	i
CC(CNC(=O)CCc1ccccc1)NC(=O)CCc1ccccc1 (configuration not stated)	i
Cc1nn(-c2ccc(C(C)C)cc2)c(C)c1[C@@H]1C=C[C@@H](NC(=O)NCc2ccccc2)C1	i
COc1ccc(CCNC(=O)c2cc3c(N4CCCC4)nc(C)cn3n2)cc1OC	i
O=C1CO[C@H]2CN(C3CCC3)C[C@H]2N1Cc1ccc(F)cc1	i
Cc1ccc(NC(=O)c2ccc(Cl)cc2Cl)nc1	i
COc1ccc(C(=O)N2CCC3(CC2)NC(=O)N(c2cccc(F)c2)N3)cc1OC	i
COc1ccc(CN(C)C(=O)CCn2ccc3ccccc32)c(OC)c1	i
Cc1cc(C(=O)NCc2c[nH]c3ncccc23)ccc1Cl	i
O=C(CC1CCCCC1)Nc1nc(-c2c[nH]c3ccccc23)cs1	i
CC(C)(C)c1ccccc1NC(=O)COC(=O)c1ccc2ccccc2n1	i
CCN(CC)C(=O)C1Cn2cccc2C(=O)N1C (configuration not stated)	i
CC(=O)Nc1ccc(OCC(=O)N2CCc3ccccc3C2)cc1	i
COc1ccc(-c2cc(C[C@H]3CNCC[C@H]3CC(=O)NCCN3CCOCC3)no2)cc1	i
O=C(CCC[C@H]1NC[C@@H]2C[C@H]1CN(Cc1ccccc1)C2)NC1CCN(Cc2ccccc2)CC1	i
CCCCCn1nc(C(=O)N2CCN(c3ccccn3)CC2)c2ccccc2c1=O	i
Cc1ccc(CNC(=O)CSc2nnc3ccc(-c4ccc5c(c4)OCO5)nn23)cc1	i
SMILES	KDM5B inhibitor
CCCc1cc(=O)[nH]c(SCC(=O)N2CCN(S(=O)(=O)c3ccc(C)c(C)c3)CC2)n1	i
S=C(NCc1ccccc1)N/N=C/c1cccnc1	i
Cc1ccc(CC(=O)NCc2nnc3cc(-c4nc(C5CC5)no4)ccn23)cc1	28µM*
Cc1ccc(NC(=O)Cn2nc3c(cc2=O)CCCCC3)cc1C	i
O=C1NCc2ccccc2CC12CCCN2Cc1ccc(O)cc1O (configuration not stated)	89µM*
Cc1ccc2cc(COC(=O)c3ccco3)c(=O)[nH]c2c1	i
COc1ccccc1OCC(=O)Nc1ccc2c(c1)OCCO2	i
Cc1ccc(CNC(=O)C2(CCO)CCN(Cc3ccccc3)C2)o1 (configuration not stated)	i
CN(c1ccccc1)c1cc(=O)c2ccnc(-c3cccnc3)c2o1	i
O=C(NCc1ccccc1)N1CCCC(c2nccn2CC2CCC2)C1 (configuration not stated)	i
CCc1csc(CNC(=O)c2ccc(N3CCSCC3)nc2)n1	i
Cc1ccc(NC(=O)N2CCC(CCNC(=O)c3sccc3C)CC2)cc1	i
Cc1ncoc1C(=O)N1CCC2(CCCN(C3CCOCC3)C2=O)C1 (configuration not stated)	i
O=C(c1cc(=O)c2ccccc2o1)N(Cc1ccccc1)Cc1ccccc1	i
CN(c1cc(=O)c2ccnc(-c3ccccc3Oc3ccccc3)c2o1)C1CCOCC1	i
COCCNCc1ccc(-c2ccc(F)cc2)o1	i
N=C(N)c1ccnc(Sc2nc3ccccc3[nH]2)c1	i
CN(Cc1cccc(F)c1)C(=O)c1cc(-c2ccccc2)n[nH]1	i
O=C(C1CCc2ncc(-c3ccsc3)n2C1)N1CCN(c2ccccn2)CC1 (configuration not stated)	25µM*
N#Cc1cc(-n2ccnc2-c2cc3n(n2)CCCNC3)ccc1N1CCCC1	28µM*
CCn1cnnc1CC1CCN(C(=O)c2cc(-c3ccc(C)c(C)c3)nc3ccccc23)CC1	28µM*
CC(C)NC(=O)c1ccc(C(C)C)cc1	i
O=C(NC1CCNCC1)c1cc(C2CC2)nc2onc(C3CCNC3)c12 (configuration not stated)	79µM*
COc1ccc(CCNC(=O)c2cc3n(n2)CC(c2ccc4c(c2)OCO4)OC3)cc1OC (configuration not stated)	28µM*
O=C1NCCCCCCN(C(=O)Cc2ccccc2)[C@@H]2CCC[C@H]12	i
SMILES	KDM5B inhibitor
O=C(c1cc(C2CC2)nc2onc(C3CCCN3)c12)N1CCCCC1 (configuration not stated)	i
COc1cccc(CC(=O)NCc2nnc3ccc(-c4ccccc4)nn23)c1	i
CCOc1ccc(CC(=O)N2CCC3(CC2)N=C(c2ccc(Cl)cc2)NO3)cc1	16µM*
CC(C)CC(=O)Nc1ccc(-c2nc3cc(Cl)ccc3o2)cc1	i
Cc1cc2c(c(SCC(=O)Nc3cccc(C(F)(F)F)c3)n1)C(=O)OC2	i
COc1cccc(-c2cn3c(n2)N(C(=O)Cn2ccnc2C)CCC3)c1	i
CCc1sc(C(=O)NCc2cccnc2)cc1C	i
Cc1cc(C)c(CNC(=O)c2cc(-c3ccccc3C)cc3c2OCCN3C)c(=O)[nH]1	40µM*
CCCN(C)C(=O)CCc1ccc2c(c1)CN(S(C)(=O)=O)CCO2	i
O=C(N[C@H]1C[C@H]2C(=O)Nc3ccccc3C(=O)N2C1)c1ccccc1	i
COc1ccccc1CNC(=O)CCC1CCN(S(=O)(=O)c2ccccc2)CC1	i
O=C(N[C@H]1CO[C@H]2[C@@H]1OC[C@@H]2Nc1nccc(-c2cccs2)n1)C1CCCCC1	35µM*
Cc1ccc(NC(=O)c2cc3n(n2)CC(c2ccc4c(c2)OCO4)OC3)cc1 (configuration not stated)	32µM*
Cc1cc(C)n(CCC(=O)N2[C@@H]3CC[C@H]2CC(NC(=O)c2ccc(F)cc2)C3)n1 (some centres not stated)	i
O=C(c1ccc(OCc2cn3ccccc3n2)cc1)N1CCN(C(=O)c2cccs2)CC1	i
Cc1ccc2c(CN3CCN(CCc4ccncc4)CC3)cc(=O)oc2c1	i
Cn1c(=O)c2c(ncn2CCCC(=O)Nc2cccc(N3CCCC3=O)c2)n(C)c1=O	i
Cc1cc(C)n(CCC(=O)N2CCCC(c3nnnn3C)C2)n1 (configuration not stated)	25µM*
FC(F)(F)c1cccc(Oc2ncnc3scc(-c4ccccc4)c23)c1	i
CCc1ccc2[nH]c(C)c(CC(=O)O)c2c1	i
Cn1c(C(=O)N2CCN(C(=O)c3ccc(F)cc3)CC2)cc2ccccc21	i
